In PubChem BioAssay (NCI):
About 79,000 compounds went through this panel and 15% of them were active in at least one assay; those are over-represented in the sample as a whole. Values without a mark were called inactive. The source made the active and inactive calls. Rule as the data show it: active = growth inhibition above about 70%; inactive = the rest. Residues, ends and D or L forms follow the SMILES beside them. *: point of attachment. Fmoc = O=C(OCC1c2ccccc2-c2ccccc21)*; Boc = CC(C)(C)OC(=O)*

Assay: NCI Yeast Anticancer Drug Screen. Data for the rad18 strain (AID 177)
Details: S. cerevisiae rad18 mutant growth inhibition; at 33.0 µM; active compounds read high
Method in brief: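 Inhibition values reflect reduced yeast growth compared with vehicle-treated controls, using a strain engineered with a DNA damage repair defect.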

Row | Structure (SMILES) | growth inhibition
1 | CC(C)OP(=O)(OC(C)C)/C(Cl)=N/Nc1ccc([N+](=O)[O-])cc1 | 96% (active)
2 | O=[N+]([O-])c1cc(Cl)ccc1S(=O)(=O)c1ccc(Cl)cc1[N+](=O)[O-] | 91% (active)
3 | CCCCCCNCCCNc1c2cc(OC)ccc2nc2cccc([N+](=O)[O-])c12 | 95% (active)
4 | N#CCC(=O)N/N=C(\c1ccccc1)C(c1ccccc1)C1(O)C(=O)Nc2c(Cl)ccc(Cl)c21 (stereo not drawn) | 24%
5 | CN(C)CCNCCCNc1c2ccccc2nc2cccc([N+](=O)[O-])c12 | 96% (active)
6 | CCC[CH2][Ge]([CH2]CCC)([CH2]CCC)[O]C(=O)C(O)c1ccccc1 (stereo not drawn) | 89% (active)
7 | COc1ccc(-c2cc(-c3cc(C)cc(Cl)c3O)nc3[nH]c(=S)[nH]c(=S)c23)cc1 | 8%
8 | O=[N+]([O-])c1ccc(/C=C\c2ccc3c(c2)OCO3)c([N+](=O)[O-])c1 | 27%
9 | O=C1c2ccccc2N2OC3(N4CCCC4)CCCCC3C12c1ccccc1 (stereo not drawn) | 15%
10 | CC(C)OC(=O)NNc1cc(Cl)ccc1Cl | 62%
11 | Cc1oc2ccccc2c(=O)c1Cn1nnc2ccccc21 | 15%
12 | CC1(C)OC(=O)C(=Cc2ccc([N+](=O)[O-])s2)C(=O)O1 | 85% (active)
13 | CCN(CC)CCCNc1ccc([N+](=O)[O-])c2nc3ccc(OC)cc3c(NCCCN(CC)CC)c12 | 4%
14 | COc1cccc(/C=C2\S/C(=N/Nc3nc(-c4ccc([N+](=O)[O-])cc4)cs3)NC2=O)c1O | 93% (active)
15 | OC(Cc1cccc2ccccc12)CN1CCC(c2ccccc2)CC1 (stereo not drawn) | 65%
16 | C1=CCN([B-](c2ccccc2)[C+]2CCCCC2)C=C1 | 75% (active)
17 | O=[N+]([O-])c1cc[n+]([O-])c(Cl)c1 | 98% (active)

Row | Structure (SMILES) | growth inhibition
18 | CCCNC(=O)OCc1c(COC(=O)NCCC)c(-c2ccc(Cl)c(Cl)c2)n2c1CCC2 | 62%
19 | CC1(C)CC(=O)C(C(=O)Nc2cccs2)=C(O)C1 | 48%
20 | O=C(NO)c1coc2ccccc2c1=O | -4%
21 | COc1ccc(C(C)c2cc3c(cc2OCC(C)=O)OCO3)cc1 (stereo not drawn) | 11%
22 | O=S(=O)(c1ccccc1)N1CN2CN(C1)CN(S(=O)(=O)c1ccccc1)C2 | -27%
23 | CC1=NN(C(=O)c2ccccc2O)C(=O)/C1=C/c1ccco1 | 86% (active)
24 | O=C1C=C(Br)C(=O)c2ccccc21 | 99% (active)
25 | C[N+](C)([O-])CCCNc1c2ccccc2nc2cccc([N+](=O)[O-])c12 | 97% (active)
26 | Cc1cccc2c(NCCCN(C)C)c3c([N+](=O)[O-])ccc(C)c3nc12 | 96% (active)
27 | OC1(c2ccccc2)C2CC=CC2C1(c1ccccc1)c1ccccc1 (stereo not drawn) | 1%
28 | C[n+]1c(-c2ccc(/C=N/NC(=O)c3ccc(C(=O)N/N=C/c4ccc(-c5cn6ccccc6[n+]5C)cc4)cc3)cc2)cn2ccccc21 | 55%
29 | CCN(CC)CCC(=O)Nc1ccc2sc3ccccc3c(=O)c2n1 | -1%
30 | O=[N+]([O-])c1ccc2nc(=S)[nH]n2c1 | 7%
31 | O=C(c1ccccc1)[C@H]1Nc2ccc(Cl)cc2[C@H]2OCCC[C@@H]12 | 31%
32 | COc1cc([N+](=O)[O-])c2ncccc2c1Br | 93% (active)
33 | O=S(=O)(c1cccc(C(F)(F)F)c1)N1c2ccccc2-n2cccc2C1c1cccnc1 (stereo not drawn) | 93% (active)
34 | CC(C)(C)OC(=O)NCCCCC(NC(=O)C(Cc1c[nH]c2ccccc12)NC(=O)OCC1c2ccccc2-c2ccccc21)C(=O)O (stereo not drawn) (Fmoc-Trp-Lys(Boc)-OH; configuration not given here) | 8%

Same assay, conditions: S. cerevisiae rad18 mutant growth inhibition; at 100.0 µM; active compounds read high

Row | Structure (SMILES) | growth inhibition
35 | CC(C)OP(=O)(OC(C)C)/C(Cl)=N/Nc1ccc([N+](=O)[O-])cc1 | 96% (active)
36 | O=[N+]([O-])c1cc(Cl)ccc1S(=O)(=O)c1ccc(Cl)cc1[N+](=O)[O-] | 87% (active)
37 | CCCCCCNCCCNc1c2cc(OC)ccc2nc2cccc([N+](=O)[O-])c12 | 98% (active)
38 | N#CCC(=O)N/N=C(\c1ccccc1)C(c1ccccc1)C1(O)C(=O)Nc2c(Cl)ccc(Cl)c21 (stereo not drawn) | 39%
39 | CN(C)CCNCCCNc1c2ccccc2nc2cccc([N+](=O)[O-])c12 | 96% (active)
40 | CCC[CH2][Ge]([CH2]CCC)([CH2]CCC)[O]C(=O)C(O)c1ccccc1 (stereo not drawn) | 99% (active)
41 | COc1ccc(-c2cc(-c3cc(C)cc(Cl)c3O)nc3[nH]c(=S)[nH]c(=S)c23)cc1 | 61%
42 | O=[N+]([O-])c1ccc(/C=C\c2ccc3c(c2)OCO3)c([N+](=O)[O-])c1 | 64%
43 | O=C1c2ccccc2N2OC3(N4CCCC4)CCCCC3C12c1ccccc1 (stereo not drawn) | 98% (active)
44 | CC(C)OC(=O)NNc1cc(Cl)ccc1Cl | 86% (active)
45 | Cc1oc2ccccc2c(=O)c1Cn1nnc2ccccc21 | 55%
46 | CC1(C)OC(=O)C(=Cc2ccc([N+](=O)[O-])s2)C(=O)O1 | 69%
47 | CCN(CC)CCCNc1ccc([N+](=O)[O-])c2nc3ccc(OC)cc3c(NCCCN(CC)CC)c12 | 7%
48 | COc1cccc(/C=C2\S/C(=N/Nc3nc(-c4ccc([N+](=O)[O-])cc4)cs3)NC2=O)c1O | 92% (active)
49 | OC(Cc1cccc2ccccc12)CN1CCC(c2ccccc2)CC1 (stereo not drawn) | 87% (active)
50 | C1=CCN([B-](c2ccccc2)[C+]2CCCCC2)C=C1 | 98% (active)
51 | O=[N+]([O-])c1cc[n+]([O-])c(Cl)c1 | 99% (active)

Row | Structure (SMILES) | growth inhibition
52 | CCCNC(=O)OCc1c(COC(=O)NCCC)c(-c2ccc(Cl)c(Cl)c2)n2c1CCC2 | 78% (active)
53 | CC1(C)CC(=O)C(C(=O)Nc2cccs2)=C(O)C1 | 99% (active)
54 | O=C(NO)c1coc2ccccc2c1=O | 25%
55 | COc1ccc(C(C)c2cc3c(cc2OCC(C)=O)OCO3)cc1 (stereo not drawn) | 84% (active)
56 | O=S(=O)(c1ccccc1)N1CN2CN(C1)CN(S(=O)(=O)c1ccccc1)C2 | -36%
57 | CC1=NN(C(=O)c2ccccc2O)C(=O)/C1=C/c1ccco1 | 94% (active)
58 | O=C1C=C(Br)C(=O)c2ccccc21 | 98% (active)
59 | C[N+](C)([O-])CCCNc1c2ccccc2nc2cccc([N+](=O)[O-])c12 | 97% (active)
60 | Cc1cccc2c(NCCCN(C)C)c3c([N+](=O)[O-])ccc(C)c3nc12 | 96% (active)
61 | OC1(c2ccccc2)C2CC=CC2C1(c1ccccc1)c1ccccc1 (stereo not drawn) | 41%
62 | C[n+]1c(-c2ccc(/C=N/NC(=O)c3ccc(C(=O)N/N=C/c4ccc(-c5cn6ccccc6[n+]5C)cc4)cc3)cc2)cn2ccccc21 | 70% (active)
63 | CCN(CC)CCC(=O)Nc1ccc2sc3ccccc3c(=O)c2n1 | 9%
64 | O=[N+]([O-])c1ccc2nc(=S)[nH]n2c1 | 60%
65 | O=C(c1ccccc1)[C@H]1Nc2ccc(Cl)cc2[C@H]2OCCC[C@@H]12 | 92% (active)
66 | COc1cc([N+](=O)[O-])c2ncccc2c1Br | 91% (active)
67 | O=S(=O)(c1cccc(C(F)(F)F)c1)N1c2ccccc2-n2cccc2C1c1cccnc1 (stereo not drawn) | 89% (active)
68 | CC(C)(C)OC(=O)NCCCCC(NC(=O)C(Cc1c[nH]c2ccccc12)NC(=O)OCC1c2ccccc2-c2ccccc21)C(=O)O (stereo not drawn) (Fmoc-Trp-Lys(Boc)-OH; configuration not given here) | 59%
